Test results reported in PubChem BioAssay (NCI).
The panel holds about 79,000 compounds, 15% with a hit somewhere; the sample as a whole holds those more often. Active and inactive are the calls of the source. Rule as the data show it: active = growth inhibition above about 70%; inactive = the rest.

Key:
[1] = NCI Yeast Anticancer Drug Screen. Data for the rad52 strain (AID 147);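 also: 0% = growth of vehicle-treated control cultures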; conditions: S. cerevisiae rad52 mutant growth inhibition, stronger effect = higher value
Summary of the method: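 Read-out: growth inhibition versus vehicle-treated controls. Cells were a DNA repair-deficient yeast strain treated with compounds.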

[2] = NCI Yeast Anticancer Drug Screen. Data for the wt1 strain (AID 149);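 also: 0% = growth of vehicle-treated wt1 cultures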; conditions: S. cerevisiae wt1 strain (SPY 50644) growth inhibition, stronger effect = higher value
Summary of the method: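 Compounds are added to wt1 yeast cultures. Growth is then measured. Inhibition is expressed relative to vehicle-treated controls.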

[3] = NCI Yeast Anticancer Drug Screen. Data for the rad50EPP+ strain (AID 151);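 also: 0% = growth of vehicle-treated control cultures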; conditions: S. cerevisiae rad50 mutant strain, stronger effect = higher value
Summary of the method: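 Growth inhibition read against vehicle controls in rad50EPP+ yeast, a strain altered in DNA damage repair, after compound exposure.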

[4] = NCI Yeast Anticancer Drug Screen. Data for the mgt1 strain (AID 153); conditions: S. cerevisiae mgt1 mutant growth inhibition, stronger effect = higher value
Summary of the method: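 mgt1 yeast grown with test compound; read-out is growth inhibition versus vehicle-treated cultures.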

[5] = NCI Yeast Anticancer Drug Screen. Data for the rad50 strain (AID 155);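 also: 0% = growth of vehicle-only cultures of the same strain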; conditions: S. cerevisiae rad50 strain growth inhibition, stronger effect = higher value
Summary of the method: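 Inhibition values express reduced yeast growth in compound-treated cultures relative to vehicle-treated controls.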

[6] = NCI Yeast Anticancer Drug Screen. Data for the mec2-1 strain (AID 157); conditions: S. cerevisiae mec2-1 strain, stronger effect = higher value
Summary of the method: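 Yeast mec2-1 mutant treated with compound. Readout: growth inhibition vs vehicle controls.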

[7] = NCI Yeast Anticancer Drug Screen. Data for the rad14 strain (AID 159);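 also: 0% = growth of vehicle-treated control cultures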; conditions: S. cerevisiae rad14 strain growth inhibition, stronger effect = higher value
Summary of the method: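 A mutant yeast strain defective in DNA damage repair is treated with compound; inhibition of its growth is scored against untreated, vehicle-exposed cultures.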

[8] = NCI Yeast Anticancer Drug Screen. Data for the sgs1 mgt1 strain (AID 161);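 also: 0% = growth of cultures given vehicle only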; conditions: S. cerevisiae sgs1 mgt1 strain, stronger effect = higher value
Summary of the method: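 Mutant yeast exposed to compound; growth scored against vehicle-only wells.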

[9] = NCI Yeast Anticancer Drug Screen. Data for the CLN2oe strain (AID 163);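 also: 0% = growth of vehicle-only control cultures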; conditions: S. cerevisiae CLN2oe strain, stronger effect = higher value
Summary of the method: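 Read-out: yeast growth inhibition, expressed relative to vehicle-only controls. The strain bears an engineered cell-cycle alteration.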

[10] = NCI Yeast Anticancer Drug Screen. Data for the cln2 rad14 strain (AID 165);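 also: 0% = growth equal to vehicle treated cultures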; conditions: S. cerevisiae cln2 rad14 strain, stronger effect = higher value
Summary of the method: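 cln2 rad14 yeast strain; compound exposure; growth inhibition read vs vehicle controls.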

[11] = NCI Yeast Anticancer Drug Screen. Data for the bub3 strain (AID 167); conditions: S. cerevisiae bub3 mutant strain, stronger effect = higher value
Summary of the method: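 Steps: expose the mutant yeast strain to compound; grow alongside vehicle-treated cultures; measure growth; express inhibition against the vehicle cultures.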

[12] = NCI Yeast Anticancer Drug Screen. Data for the wt2 strain (AID 169);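 also: 0% = growth of vehicle-treated yeast cultures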; conditions: S. cerevisiae wt2 strain growth inhibition, stronger effect = higher value
Summary of the method: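 Read-out: growth inhibition versus vehicle-treated control cultures after compound exposure of the yeast strain.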

[13] = NCI Yeast Anticancer Drug Screen. Data for the mlh1 strain (AID 171);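 also: 0% = growth of vehicle-treated control cultures of the same strain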; conditions: S. cerevisiae mlh1 strain growth inhibition, stronger effect = higher value
Summary of the method: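 Read-out: growth inhibition versus vehicle controls. Strain: engineered yeast with a defined DNA repair or cell cycle defect, compound-treated.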

[14] = NCI Yeast Anticancer Drug Screen. Data for the mlh1 rad18 strain (AID 175); conditions: S. cerevisiae mlh1 rad18 strain growth inhibition, stronger effect = higher value
Summary of the method: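 Yeast w/ defined DNA-repair lesions; compound exposure; growth vs vehicle controls → % inhibition.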

[15] = NCI Yeast Anticancer Drug Screen. Data for the rad18 strain (AID 177); conditions: S. cerevisiae rad18 mutant growth inhibition, stronger effect = higher value
Summary of the method: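 Readout: growth inhibition vs vehicle controls. Cells: genetically altered yeast strain, DNA repair defect.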

[16] = at 5.0 µM (retest, dose inferred, filed as 0.5)
[17] = at 50.0 µM (retest, dose inferred, filed as 5.0)

Measured: growth inhibition

O=C(COC(=O)c1cc(O)c(O)c(O)c1)c1ccc(-c2ccccc2)cc1
active: [1]; at 100.0 µM 96% | [2]; at 100.0 µM 97% | [3]; at 33.0 µM 91% | [3]; at 100.0 µM 96% | [5]; [17] 94% | [5]; at 100.0 µM 95% | [6]; [17] 95% | [6]; at 100.0 µM 97% | [7]; at 100.0 µM 95% | [8]; [17] 98% | [9]; at 100.0 µM 83% | [11]; [17] 97% | [11]; at 100.0 µM 97% | [12]; at 100.0 µM 95% | [13]; at 100.0 µM 95% | [14]; [17] 97% | [15]; at 100.0 µM 95%
inactive: [1]; at 1.2 µM -2% | [1]; at 3.7 µM 2% | [1]; at 11.0 µM 8% | [1]; at 33.0 µM 38% | [2]; at 1.2 µM -3% | [2]; at 3.7 µM -3% | [2]; at 11.0 µM -2% | [2]; at 33.0 µM 10% | [3]; at 1.2 µM 6% | [3]; at 3.7 µM 21% | [3]; at 11.0 µM 47% | [4]; at 1.2 µM -1% | [4]; at 3.7 µM -1% | [4]; at 11.0 µM 0% | [4]; at 33.0 µM 46% | [4]; at 100.0 µM 39% | [5]; at 1.2 µM -1% | [5]; at 3.7 µM 1% | [5]; [16] -16% | [5]; at 11.0 µM 11% | [5]; at 33.0 µM 42% | [5]; at 50.0 µM 45.9% | [6]; at 1.2 µM -3% | [6]; at 3.7 µM -3% | [6]; [16] 6% | [6]; at 11.0 µM 3% | [6]; at 33.0 µM 34% | [6]; at 50.0 µM 30.4% | [7]; at 1.2 µM 1% | [7]; at 3.7 µM 1% | [7]; at 11.0 µM 9% | [7]; at 33.0 µM 44% | [8]; [16] 7% | [8]; at 50.0 µM 60.9% | [9]; at 1.2 µM -6% | [9]; at 3.7 µM -9% | [9]; at 11.0 µM -11% | [9]; at 33.0 µM -1% | [10]; [16] -84% | [10]; [17] -12% | [10]; at 50.0 µM 0.6% | [11]; at 1.2 µM -4% | [11]; at 3.7 µM -3% | [11]; [16] 3% | [11]; at 11.0 µM -3% | [11]; at 33.0 µM 21% | [11]; at 50.0 µM 59.2% | [12]; at 1.2 µM -3% | [12]; at 3.7 µM -5% | [12]; at 11.0 µM -4% | [12]; at 33.0 µM 66% | [13]; at 1.2 µM -3% | [13]; at 3.7 µM 0% | [13]; at 11.0 µM 4% | [13]; at 33.0 µM 57% | [14]; [16] 19% | [14]; at 50.0 µM 40.2% | [15]; at 1.2 µM -1% | [15]; at 3.7 µM 2% | [15]; at 11.0 µM 12% | [15]; at 33.0 µM 58%

CC(C)NC(=O)OCc1c(COC(=O)NC(C)C)c(-c2ccc(Cl)c(Cl)c2)n2c1CCC2
inactive: [1]; at 1.2 µM -38% | [1]; at 3.7 µM -28% | [1]; at 11.0 µM -19% | [1]; at 33.0 µM 1% | [1]; at 100.0 µM 68% | [2]; at 1.2 µM -38% | [2]; at 3.7 µM -34% | [2]; at 11.0 µM -45% | [2]; at 33.0 µM -32% | [2]; at 100.0 µM 30% | [3]; at 1.2 µM -23% | [3]; at 3.7 µM -18% | [3]; at 11.0 µM -5% | [3]; at 33.0 µM -18% | [3]; at 100.0 µM -4% | [4]; at 1.2 µM -60% | [4]; at 3.7 µM -48% | [4]; at 11.0 µM -59% | [4]; at 33.0 µM -39% | [5]; at 1.2 µM -35% | [5]; at 3.7 µM -29% | [5]; [16] 8% | [5]; at 11.0 µM -24% | [5]; at 33.0 µM 1% | [5]; [17] 44% | [5]; at 50.0 µM 58.6% | [5]; at 100.0 µM 63% | [6]; at 1.2 µM -71% | [6]; at 3.7 µM -61% | [6]; [16] -1% | [6]; at 11.0 µM -56% | [6]; at 33.0 µM -53% | [6]; [17] 8% | [6]; at 50.0 µM 47.6% | [6]; at 100.0 µM 47% | [7]; at 1.2 µM -33% | [7]; at 3.7 µM -26% | [7]; at 11.0 µM -30% | [7]; at 33.0 µM 10% | [8]; [16] 9% | [8]; at 50.0 µM 23% | [9]; at 1.2 µM 4% | [9]; at 3.7 µM 0% | [9]; at 11.0 µM 4% | [9]; at 33.0 µM 11% | [9]; at 100.0 µM 32% | [10]; [16] 23% | [10]; [17] 24% | [10]; at 50.0 µM 3.3% | [11]; at 1.2 µM -65% | [11]; at 3.7 µM -66% | [11]; [16] 18% | [11]; at 11.0 µM -69% | [11]; at 33.0 µM -34% | [11]; at 50.0 µM 17.4% | [11]; at 100.0 µM 63% | [12]; at 1.2 µM -31% | [12]; at 3.7 µM -21% | [12]; at 11.0 µM -31% | [12]; at 33.0 µM -36% | [12]; at 100.0 µM 26% | [13]; at 1.2 µM -44% | [13]; at 3.7 µM -71% | [13]; at 11.0 µM -69% | [13]; at 33.0 µM -40% | [14]; [16] 13% | [14]; [17] 68% | [14]; at 50.0 µM 69.2% | [15]; at 1.2 µM -17% | [15]; at 3.7 µM 2% | [15]; at 11.0 µM 1% | [15]; at 33.0 µM 34%
active: [4]; at 100.0 µM 76% | [7]; at 100.0 µM 84% | [8]; [17] 72% | [11]; [17] 79% | [13]; at 100.0 µM 76% | [15]; at 100.0 µM 84%
